This note sets out measurements from PubChem BioAssay (NCATS).

Records with an inconclusive call do not appear. Active and inactive are the calls of the source. Unless noted, the call rests on the fitted dose curve; in most records, active means well fitted curve in the direction sought with a large enough effect; inconclusive means small, poorly fitted or top-dose-only effect, or another doubt; inactive means no such curve, though single readings can be large; an effect the other way counts as inactive or inconclusive.

Experiment [1] is described as follows: AP1 Signaling Pathway (AID 357; active means well fitted curve in either direction with a large enough effect, not every such curve was filed as active;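 further: ME-180 reporter cells stimulated with EGF at its EC50 level; on the % scale 0 is the no-effect control and ±100 the full control effect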). In short, it runs like this:
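Modulation of EGF-driven AP-1 transcription was assessed with a beta-lactamase reporter in ME-180 cells. Compound and EC50 EGF were co-incubated 5 hours at 37 °C before 2.5-hour CCF4 loading at room temperature and dual-emission reading.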

Experiment [2] has as its target Cytochrome P450 1A2 (Homo sapiens) (UniProt P05177). In words: p450-cyp1a2 (AID 410; calls by dose curve; further: potency means the concentration at half of the fitted maximal effect;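 on activity change, negative = inhibition: -100% = full effect of reference inhibitor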). In short, it runs like this: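 Luminescent demethylation readout: Luciferin-ME (100uM, equal to Km) turned over by 20nM CYP1A2 for 60 min at room temperature after NADPH regeneration addition, following 10 min compound preincubation. Normalization used 57 uM furafylline as full inhibition.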

The nature of experiment [3]: Stat Signaling Pathway (AID 446; active means well fitted curve in either direction with a large enough effect, not every such curve was filed as active;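 further: ME-180 cervical cancer cells given 40 pM IL-6 alongside compound; SIE-controlled beta-lactamase reporter measured as 460/530 nm FRET emission ratio; on the % scale 0 is the no-effect control and ±100 the full control effect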). In short, it runs like this: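 Overnight-plated ME-180 cells bearing a STAT Inducible Element beta-lactamase reporter; 5 h co-exposure to compound and 40 pM IL-6; values normalized to 300 pM IL-6 and 125 nM JAK inhibitor controls.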
Experiment [4] addresses Glucocorticoid receptor (Homo sapiens) (UniProt P04150). As to the kind of experiment: GR-GFP Redistribution (AID 450;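 active means compounds whose dose series gives a full or clear partial fitted curve of increased nuclear translocation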; further: potency means the concentration at half of the fitted maximal effect). To be noted: U2OS GR-GFP nuclear translocation, laser cytometry, 2 h.
Experiment [5] deals with Mitogen-activated protein kinase 10 (Mus musculus) (UniProt Q61831). In words: JNK3 AlphaScreen Assay (AID 530; active means well fitted curve in either direction with a large enough effect, not every such curve was filed as active;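 further: kinase came from lysate of stimulated human HepG2 cells; signal reports phosphorylation of biotinylated GST-cJun 1-79 at Ser73 with 10 µM ATP; on the % scale 0 is the no-effect control and ±100 the full control effect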). In short, it runs like this: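 Activity was read by AlphaScreen after JNK3-containing HepG2 lysate (cytokine pre-activated) phosphorylated biotinylated GST-cJun with 10 uM ATP at room temperature. Phospho-Ser73 cJun antibody with Protein-A acceptor beads provided detection.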

A short description of experiment [6]: qHTS Assay for Lipid Storage Modulators (AID 1519; calls by dose curve). To be noted: Drosophila S3 cells, BODIPY lipid droplet/cell ratio, laser cytometry, cells loaded with oleic acid. In short, it runs like this:
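Cells seeded at 5,000 per well were treated with compounds over a concentration series and loaded with oleic acid (400 uM, as added). Lipid droplet fluorescence (488 nm excitation, 500-530 nm channel) was read by laser-scanning cytometry and normalized to 20 uM Triacsin C.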

Experiment [7] has as its target ATP-dependent 6-phosphofructokinase (Trypanosoma brucei brucei) (UniProt O15648). In words: qHTS Assay to Find Inhibitors of T. brucei phosphofructokinase: hit validation (AID 492961).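 Further: luminescence reports ADP formed as PFK phosphorylates fructose-6-phosphate with ATP; on the % scale 0 is the no-effect control and ±100 the full control effect.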 In short, it runs like this: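 Compounds titrated; %activity normalized to 0x and 1x enzyme controls, curve-fitted. Readout: ADP-Glo luminescence after 45 min room-temperature reaction of 1.25 nM PFK, 0.1 mM ATP, 0.5 mM F6P, pH 8.0.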
(In general: Quantitative high-throughput screening tests each substance at several concentrations.)

The target in experiment [8] is Ubiquitin carboxyl-terminal hydrolase 1 (Homo sapiens) (UniProt O94782). In words: Inhibitors of USP1/UAF1: Pilot qHTS (AID 504865).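 Further: rhodamine fluorescence freed from ubiquitin-rhodamine substrate followed over time; top concentration of the series differs between compounds; on the % scale 0 is the no-effect control and ±100 the full control effect; nearly all actives have a fitted effect of over 35% in size.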 In short, it runs like this: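 USP1/UAF1 complex at 1 nM preincubated 15 min at room temperature with compound, then Ub-Rho substrate added at 150 nM final. Fluorescence (480/540 nm) read kinetically in 50 mM HEPES pH 7.8, 0.5 mM EDTA, 1 mM TCEP, 0.1 mg/ml BSA, 0.01% Tween-20.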
Sequence of Ubiquitin carboxyl-terminal hydrolase 1 (Homo sapiens) (O94782 whole entry, looked up): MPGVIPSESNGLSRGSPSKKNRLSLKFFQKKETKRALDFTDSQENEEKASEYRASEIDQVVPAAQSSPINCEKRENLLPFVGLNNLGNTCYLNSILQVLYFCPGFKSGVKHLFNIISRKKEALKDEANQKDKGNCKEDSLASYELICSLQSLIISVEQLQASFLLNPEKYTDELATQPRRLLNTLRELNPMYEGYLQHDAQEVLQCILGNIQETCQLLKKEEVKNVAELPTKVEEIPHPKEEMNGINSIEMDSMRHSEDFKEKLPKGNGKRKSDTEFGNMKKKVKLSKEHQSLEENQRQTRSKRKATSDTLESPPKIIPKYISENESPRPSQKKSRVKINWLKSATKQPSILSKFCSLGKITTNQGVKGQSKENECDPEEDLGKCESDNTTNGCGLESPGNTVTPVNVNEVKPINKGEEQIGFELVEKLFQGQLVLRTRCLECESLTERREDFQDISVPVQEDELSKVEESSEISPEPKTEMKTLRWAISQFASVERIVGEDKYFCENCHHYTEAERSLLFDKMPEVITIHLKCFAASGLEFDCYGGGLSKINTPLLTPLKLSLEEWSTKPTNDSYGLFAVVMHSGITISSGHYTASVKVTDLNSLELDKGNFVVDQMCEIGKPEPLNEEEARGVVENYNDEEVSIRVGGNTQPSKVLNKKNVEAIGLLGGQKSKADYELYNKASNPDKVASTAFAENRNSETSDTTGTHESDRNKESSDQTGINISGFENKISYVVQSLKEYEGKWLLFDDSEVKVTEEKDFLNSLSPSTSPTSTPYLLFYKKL

For experiment [9], the target named is Luciferin 4-monooxygenase (Photinus pyralis) (UniProt P08659). In words: Biochemical firefly luciferase enzyme assay for NPC (AID 624030).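 Further: purified P. pyralis luciferase at 10 nM with luciferin and ATP substrate; 0% = DMSO and -100% = full luciferase inhibition by PTC124 control; nearly all actives have a fitted effect of over 70% in size.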 In short, it runs like this: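 Purified P. pyralis luciferase at 10 nM in 50 mM Tris Acetate (final), luminescence read within 5 minutes of enzyme addition to compounds. Activity normalised to PTC124 versus DMSO; concentration-response curves classed by r2, magnitude and activity.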
Sequence of Luciferin 4-monooxygenase (Photinus pyralis) (P08659 whole entry, looked up): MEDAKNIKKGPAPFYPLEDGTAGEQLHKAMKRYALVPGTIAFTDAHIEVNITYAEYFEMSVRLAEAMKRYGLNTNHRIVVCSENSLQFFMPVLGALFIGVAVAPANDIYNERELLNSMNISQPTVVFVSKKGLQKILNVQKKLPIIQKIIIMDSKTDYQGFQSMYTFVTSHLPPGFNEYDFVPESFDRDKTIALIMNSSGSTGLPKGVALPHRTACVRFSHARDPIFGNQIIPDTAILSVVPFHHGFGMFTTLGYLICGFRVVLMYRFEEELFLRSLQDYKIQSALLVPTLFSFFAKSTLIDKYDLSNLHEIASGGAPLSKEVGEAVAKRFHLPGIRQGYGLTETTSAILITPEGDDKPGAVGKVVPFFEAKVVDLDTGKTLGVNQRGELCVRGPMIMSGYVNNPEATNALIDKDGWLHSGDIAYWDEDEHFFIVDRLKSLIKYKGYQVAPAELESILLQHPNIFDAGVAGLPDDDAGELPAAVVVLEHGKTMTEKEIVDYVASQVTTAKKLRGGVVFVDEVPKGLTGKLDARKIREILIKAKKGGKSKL

Experiment [10] can be described thus: qHTS profiling for inhibitors of Plasmodium falciparum proliferation (AID 504749). Further: potency means the concentration at half of the fitted maximal effect.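 On activity, negative = inhibition: 0% = DMSO vehicle and full inhibition = artemisinin control.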 On all read-outs here: nearly all actives have a fitted effect of over 60% in size. Conditions: P. falciparum in erythrocytes, SYBR Green DNA, 72 h; for activity, negative = inhibition: at 12.8 µM (top of the series). The method in brief: (§1)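 Each compound contacts P. falciparum-infected red blood cells for 72 h at 37 C; lysis buffer (Tris, EDTA, saponin, Triton X, SYBR Green I) is added and fluorescence measured next morning; values normalized to controls.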

In a further experiment the test system is SC27B. The experiment is described as above. To be noted: P. falciparum in erythrocytes, SYBR Green DNA, 72 h; series mostly up to 12.8 µM. In short, it runs like this: as §1
Experiment [11] addresses Glucocorticoid receptor (Homo sapiens) (UniProt P04150). In words: GR-EFC Redistribution (AID 451; calls by dose curve; further: potency means the concentration at half of the fitted maximal effect). To be noted: CHO-K1 GR-EFC translocation, beta-gal luminescence, 2 h. In short, it runs like this:
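CHO-K1 cells expressing nuclear EA and GR-ED fragments of b-gal; compounds titrated up to 46 uM final, 2 h at 37 C. GR nuclear translocation read as complemented b-gal luminescence after 1 h RT detection.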

For experiment [12], the target named is 3',5'-cyclic-AMP phosphodiesterase 4B (Homo sapiens) (UniProt Q07343). As to the kind of experiment: qHTS Assay for Inhibitors of PDE-IV (AID 607; active means well fitted activation curve with a large enough effect in the main read-out, with a control signal flat, not every such curve was filed as active; further: % of control where 0% means no effect). In short, it runs like this: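 Live HEK293 cells with a modified cyclic nucleotide-gated (CNG) channel report intracellular cAMP via membrane-potential dye fluorescence (ex 535/em 590 nm). Endogenous PDE-IV was targeted. Compounds were tested at up to 22.9 uM final; RO 20-1724 100 uM served as control.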
Sequence of 3',5'-cyclic-AMP phosphodiesterase 4B (Homo sapiens) (Q07343 whole entry, looked up): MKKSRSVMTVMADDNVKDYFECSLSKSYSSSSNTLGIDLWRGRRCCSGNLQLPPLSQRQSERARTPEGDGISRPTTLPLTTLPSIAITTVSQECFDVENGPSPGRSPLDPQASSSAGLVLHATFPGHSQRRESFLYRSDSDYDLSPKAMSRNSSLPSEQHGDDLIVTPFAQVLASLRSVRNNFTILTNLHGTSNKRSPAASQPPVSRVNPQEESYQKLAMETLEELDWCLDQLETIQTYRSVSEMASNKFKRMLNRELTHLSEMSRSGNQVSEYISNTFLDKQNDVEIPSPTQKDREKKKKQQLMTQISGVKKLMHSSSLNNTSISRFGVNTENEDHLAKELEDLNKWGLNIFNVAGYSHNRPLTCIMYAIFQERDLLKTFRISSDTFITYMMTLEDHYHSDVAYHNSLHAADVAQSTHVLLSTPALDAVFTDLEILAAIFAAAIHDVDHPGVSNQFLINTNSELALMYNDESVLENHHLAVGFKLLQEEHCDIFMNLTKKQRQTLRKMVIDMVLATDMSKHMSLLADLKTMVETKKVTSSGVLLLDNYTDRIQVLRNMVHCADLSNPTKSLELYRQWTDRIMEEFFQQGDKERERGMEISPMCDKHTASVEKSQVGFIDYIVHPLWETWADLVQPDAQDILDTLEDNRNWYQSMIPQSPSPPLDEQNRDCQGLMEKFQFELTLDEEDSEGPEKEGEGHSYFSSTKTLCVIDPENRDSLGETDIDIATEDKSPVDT

Experiment [13] is described as follows: NFAT Signaling Pathway (AID 444; active means well fitted curve in either direction with a large enough effect, not every such curve was filed as active). Conditions: Jurkat NFAT-bla M1, carbachol, beta-lactamase ratio, 5 h; at 17.2 µM (top of the series) unless noted. In short, it runs like this:
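Jurkat cells with NFAT-driven β-lactamase reporter and co-expressed M1 receptor, stimulated with carbachol (final 1 uM, ~EC50), compound titration, 5 h at 37 °C. CCF4 loaded 1 h at RT; 460/530 nm ratio gave %activity and AC50.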

The subject of the next experiment is C2A. In words: qHTS profiling for inhibitors of Plasmodium falciparum proliferation (AID 504749). Further: nearly all actives have a fitted effect of over 60% in size. Further: potency means the concentration at half of the fitted maximal effect.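 On activity, negative = inhibition: 0% = DMSO vehicle and full inhibition = artemisinin control.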 Conditions: P. falciparum in erythrocytes, SYBR Green DNA, 72 h; series mostly up to 12.8 µM. The method in brief:
as §1

The next experiment deals with CP191. The description is as above. To be noted: P. falciparum in erythrocytes, SYBR Green DNA, 72 h; series mostly up to 12.8 µM. In short, it runs like this:
as §1

In another experiment the test system is CP238. The experiment is described as above. To be noted: P. falciparum in erythrocytes, SYBR Green DNA, 72 h; series mostly up to 12.8 µM. The method in brief: as §1
The next experiment concerns CP256. The experiment is described as above. To be noted: P. falciparum in erythrocytes, SYBR Green DNA, 72 h; series mostly up to 12.8 µM. The method in brief: as §1
The test system of another experiment is FAB9. Described as above. Conditions: P. falciparum in erythrocytes, SYBR Green DNA, 72 h; series mostly up to 12.8 µM. The method in brief: as §1
Another experiment concerns JCK. The experiment is described as above. To be noted: P. falciparum in erythrocytes, SYBR Green DNA, 72 h; series mostly up to 12.8 µM. In short, it runs like this: as §1
[14] abbreviates: measured here: cell count channel max response.
[15] abbreviates: measured here: lipid channel max response.

Sequence of Cytochrome P450 1A2 (Homo sapiens) (P05177 whole entry, looked up): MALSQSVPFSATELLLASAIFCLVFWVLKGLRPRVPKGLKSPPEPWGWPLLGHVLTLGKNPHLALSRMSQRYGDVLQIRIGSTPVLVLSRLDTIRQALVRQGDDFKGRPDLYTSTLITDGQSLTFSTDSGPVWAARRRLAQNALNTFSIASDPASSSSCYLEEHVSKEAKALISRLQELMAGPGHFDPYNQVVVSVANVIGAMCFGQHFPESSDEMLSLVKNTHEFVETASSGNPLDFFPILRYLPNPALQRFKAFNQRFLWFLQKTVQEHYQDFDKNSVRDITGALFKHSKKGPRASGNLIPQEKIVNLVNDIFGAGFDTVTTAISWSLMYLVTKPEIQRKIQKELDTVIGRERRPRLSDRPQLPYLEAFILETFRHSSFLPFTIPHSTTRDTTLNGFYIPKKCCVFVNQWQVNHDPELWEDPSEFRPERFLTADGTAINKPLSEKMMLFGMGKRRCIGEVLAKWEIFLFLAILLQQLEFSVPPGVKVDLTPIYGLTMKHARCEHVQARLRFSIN
Sequence of ATP-dependent 6-phosphofructokinase (Trypanosoma brucei brucei) (O15648 whole entry, looked up): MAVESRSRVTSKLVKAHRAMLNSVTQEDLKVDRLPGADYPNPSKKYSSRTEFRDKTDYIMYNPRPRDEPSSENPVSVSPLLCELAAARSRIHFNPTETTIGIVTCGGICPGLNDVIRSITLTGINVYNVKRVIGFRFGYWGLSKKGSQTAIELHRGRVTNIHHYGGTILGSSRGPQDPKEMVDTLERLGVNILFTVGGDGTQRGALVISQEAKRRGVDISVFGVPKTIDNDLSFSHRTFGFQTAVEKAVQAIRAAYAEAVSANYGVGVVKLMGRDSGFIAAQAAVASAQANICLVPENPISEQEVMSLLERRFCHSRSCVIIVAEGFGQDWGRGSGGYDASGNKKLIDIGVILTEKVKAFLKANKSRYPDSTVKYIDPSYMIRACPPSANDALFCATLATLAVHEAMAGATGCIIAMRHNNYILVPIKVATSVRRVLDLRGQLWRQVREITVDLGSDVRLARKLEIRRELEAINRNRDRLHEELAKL
Sequence of Glucocorticoid receptor (Homo sapiens) (P04150 whole entry, looked up, the tested form may be a part): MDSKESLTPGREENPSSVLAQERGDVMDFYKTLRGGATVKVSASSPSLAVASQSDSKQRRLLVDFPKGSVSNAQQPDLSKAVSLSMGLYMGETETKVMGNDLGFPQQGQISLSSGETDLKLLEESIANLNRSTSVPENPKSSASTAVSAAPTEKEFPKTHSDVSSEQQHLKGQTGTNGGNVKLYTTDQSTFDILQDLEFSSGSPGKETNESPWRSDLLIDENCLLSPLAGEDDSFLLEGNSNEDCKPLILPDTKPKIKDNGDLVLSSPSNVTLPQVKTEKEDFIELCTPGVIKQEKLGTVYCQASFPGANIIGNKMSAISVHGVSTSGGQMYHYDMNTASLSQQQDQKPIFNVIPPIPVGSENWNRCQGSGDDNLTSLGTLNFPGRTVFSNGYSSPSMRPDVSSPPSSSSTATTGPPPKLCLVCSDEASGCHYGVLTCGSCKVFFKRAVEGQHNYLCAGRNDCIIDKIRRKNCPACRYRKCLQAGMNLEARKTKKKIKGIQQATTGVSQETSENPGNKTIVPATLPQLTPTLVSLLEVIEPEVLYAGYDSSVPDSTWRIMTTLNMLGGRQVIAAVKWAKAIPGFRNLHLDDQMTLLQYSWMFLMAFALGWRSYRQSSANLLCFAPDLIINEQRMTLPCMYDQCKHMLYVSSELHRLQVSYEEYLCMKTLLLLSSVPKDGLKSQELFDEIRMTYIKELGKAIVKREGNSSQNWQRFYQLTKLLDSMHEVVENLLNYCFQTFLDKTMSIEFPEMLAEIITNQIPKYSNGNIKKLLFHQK

As to `Clc1ccc([C@H](Cn2ccnc2)OCc2csc3c(Cl)cccc23)c(Cl)c1`, the result in [1], in [3] and in [7] was inactive. Further, the Potency in experiment [2] was 6.31 µM (active); in [4], > 20.6 µM (inactive); in [10] (parasite line B), 3.55 µM (active); in the experiment with SC27B, 4.47 µM (active). Further, the Potency result in [5], in experiment [8] and in [9] was “inactive” each time. In addition, the activity change, negative = inhibition in experiment [6] (at 25.7 µM (top of the series)) is 0.1% (inactive). Also, the results for the max response in [6] (setting [14]) and in [6] (setting [15]) were -11.9% and -11.7%, respectively.

Take `C[C@H]1CC[C@@H]2[C@@H](C)[C@H]3[C@H](C[C@H]4[C@@H]5CC=C6C[C@@H](O[C@]7(O[C@H]8O[C@@H](C)[C@@H](O)[C@@H](O)[C@@H]8O)C[C@@H](O[C@@H]8O[C@H](CO)[C@@H](O)[C@H](O)[C@@H]8O)[C@@H](O)[C@H](CO)O7)CC[C@]6(C)[C@H]5CC[C@@]34C)N2C1`: the outcome in experiment [1], in [3] and in [12] was inactive. In addition, the Potency entry in experiment [2], in experiment [5] and in experiment [8] was “inactive” in each case. In addition, the Potency in experiment [4] and in experiment [11] was > 20.6 µM (inactive) each time. Besides, in experiment [6] (at 25.7 µM (top of the series)), the activity change, negative = inhibition is -0.703% (inactive). Besides, the values for the max response in experiment [6] (setting [14]) and in experiment [6] (setting [15]) were -8.96% and -10.1%, respectively.

Consider `C[N+]12CCC(CC1)[C@@H](OC(=O)C(O)(c1ccccc1)c1ccccc1)C2`, for which the call in experiment [1], in [12] and in experiment [7] was inactive. In addition, the Potency entry (in experiment [2]; in [5]; in experiment [9]; with C2A; in the experiment with CP191; in the experiment on CP238) was “inactive” throughout. In addition, the Potency result with CP256, in the experiment with FAB9, in the experiment on JCK and in the experiment with SC27B was “inactive” throughout. The activity change, negative = inhibition in [13] was -57.3% (active); in experiment [6] (at 25.7 µM (top of the series)), -3.29% (inactive). Also, the Potency in experiment [4] and in experiment [11] was > 20.6 µM (inactive) in each case. For the same compound, the max response in experiment [6] (setting [14]) is -12.1%; in experiment [6] (setting [15]), -15%. Besides, the activity, negative = inhibition is 11.6% (inactive) in experiment [10] (parasite line A) and 16% (inactive) in experiment [10] (parasite line B).

Consider `COC(=O)Nc1nc2ccc(SC(C)C)cc2[nH]1`, for which the compound was called inactive in [1], in [3] and in experiment [12]. Further, the values for the Potency in [2], in experiment [4] and in experiment [11] were 0.501 µM (active), > 20.6 µM (inactive) and > 20.6 µM (inactive), respectively. In addition, the Potency result in experiment [5] and in experiment [8] was “inactive” in each case. Also, the activity change, negative = inhibition in experiment [6] (at 25.7 µM (top of the series)) is -1.67% (inactive). The values for the max response in [6] (setting [14]) and in experiment [6] (setting [15]) were -2.31% and -4.22%, respectively.

In the case of `CC[C@](C)(CN(C)C)OC(=O)c1ccccc1`, the result in [1], in experiment [3], in experiment [12] and in [7] was inactive. The results for the activity change, negative = inhibition in experiment [13] and in [6] (at 25.7 µM (top of the series)) were -26.6% (inactive) and -5.12% (inactive), respectively. In addition, the Potency in experiment [4] and in experiment [11] was > 20.6 µM (inactive) each time. In addition, the Potency result (in experiment [5]; in experiment [8]; in experiment [9]; with C2A; in the experiment on CP191; with CP238) was “inactive” throughout. Also, the Potency result in the experiment on CP256, with FAB9, in the experiment on JCK and in the experiment with SC27B was “inactive” each time. Further, the max response is -9.58% in experiment [6] (setting [14]) and -16.2% in experiment [6] (setting [15]). The activity, negative = inhibition was 5.48% (inactive) in experiment [10] (parasite line A) and 4.88% (inactive) in [10] (parasite line B).

For the compound `CS(=O)(=O)Nc1cccc(-c2nc(Nc3ccc(F)cc3)c3ccccc3n2)c1`, the outcome in experiment [1] and in [12] was inactive. Besides, the Potency in [2] was 0.794 µM (active); in experiment [4], > 46 µM (inactive); in experiment [11] it was > 46 µM (inactive). Besides, the Potency entry in [5] is “inactive”. Further, the activity change, negative = inhibition in [6] (at 57.5 µM (top of the series)) is 3.03% (inactive). Besides, the max response in experiment [6] (setting [14]) is -21%; in experiment [6] (setting [15]) it was -26.1%.
